The text below walks through data of PubChem BioAssay AID687043 (Milwaukee Institute for Drug Discovery, 2013).

SMILES strings stand for the structures. Screen size: about 16,000 compounds; about 250 (1.6%) were called active.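 The calls were made as follows: active = inhibition above the average over every tested compound plus 3 SD (cut at about 40% in these data); inactive = the rest.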 Shown is part of a subset that was picked to be rich in actives.

This assay concerns Hepatitis C virus NS3 helicase. Kind of assay: compounds blocking NS3h DNA binding – biochemical, fluorescence polarization, ChemBridge library, primary screen (AID 687043). Particulars: NS3h Cy5-dT15 DNA binding, at 100 µM, hits give high values.
Turning to `O=C(COc1ccccc1)Nc1ccc(NC(=O)COc2ccccc2)cc1`, the inhibition was 2.2% (inactive).

Take `O=C(COc1ccc(Br)cc1)Nc1cccc2nsnc12`: the inhibition is 6% (inactive).

With `Cc1ccnc(SC2CC(=O)N(c3ccccc3)C2=O)n1` (stereo not given), the inhibition was 1.2% (inactive).

With `COc1cc(/C=C2/C(=O)N(c3ccccc3)N=C2C)ccc1OC(=O)c1cccs1`, the inhibition was 11.4% (inactive).

On to `C=CCN1C(=O)/C(=C\c2cc(Cl)c(O)c(Cl)c2)SC1=S`, for which the inhibition was 21.3% (inactive).

With `Cc1cc(NC(=O)c2ccc(-c3cccc([N+](=O)[O-])c3)o2)ccc1NC(=O)c1ccco1`, the inhibition was 14.7% (inactive).

As for `O=C(NC(Cc1ccc(O)cc1)C(=O)O)/C(=C/c1ccccc1)NC(=O)c1ccccc1` (stereo not given), the inhibition was -11.5% (inactive).

For the molecule `Cc1oc2cc(Br)c(O)cc2c1C(=O)OC(C)C`, the inhibition is 9.4% (inactive).

As for `COC(=O)c1cc(C(=O)N(Cc2ccccc2)c2ccccn2)cc([N+](=O)[O-])c1`, the inhibition is 8.4% (inactive).

Turning to `Cc1ccc(/C=N\NC(=O)c2cccnc2)o1`, the inhibition is 1.6% (inactive).

With `CCN1C(=O)/C(=C\c2cn(CCOc3ccccc3)c3ccccc23)SC1=S`, the inhibition is 11.7% (inactive).

As to `Cc1nc2c([N+](=O)[O-])cc(Br)cc2c(=O)[nH]1`, the inhibition was -12.6% (inactive).

With `O=C(NCc1ccco1)/C(=C/c1cccc(Oc2ccccc2)c1)NC(=O)c1ccccc1`, the inhibition is 9.7% (inactive).

Consider `CC(C)n1c(O)c(C2=c3ccccc3=NC2=O)sc1=S`, for which the inhibition was 6.8% (inactive).

As for `Cc1ccc(NC(=O)c2ccc3c(c2)OCCO3)c([N+](=O)[O-])c1`, the inhibition is 20.8% (inactive).

Consider `Cc1ccc(COc2ccc3oc(C)c(C(=O)O)c3c2)cc1`, for which the inhibition is 5.2% (inactive).

With `Cc1ccc(/C=C/C(=O)Nc2cccc([N+](=O)[O-])c2)o1`, the inhibition was 6.1% (inactive).

As for `COc1cc(/C=C2/C(=O)NC(=O)N(c3ccc(C)cc3)C2=O)ccc1OCCOc1ccc([N+](=O)[O-])cc1`, the inhibition is 20.3% (inactive).

On to `CC(=O)Nc1c(C)cc(C2(c3cc(C)c(NC(C)=O)c(C)c3)CCCCC2)cc1C`, for which the inhibition is 2.3% (inactive).

For the molecule `CCC1=NN2C(=N)/C(=C/c3cc(Br)c(OCc4ccc(F)cc4)c(OC)c3)C(=O)N=C2S1`, the inhibition was 10.4% (inactive).

As to `COc1ccc(C2C=C(Nc3ccccc3)C(=O)N2c2ccccc2)c(OC)c1` (stereo not given), the inhibition was -9.5% (inactive).

For `COc1ccccc1N1CCN(/N=C(/C)c2ccncc2)CC1`, the inhibition is -3.7% (inactive).

Regarding `Cc1ccccc1OCC(=O)Nc1ccc(OC(F)(F)F)cc1`, the inhibition is 2.3% (inactive).

For `CCCCCCN1C(=O)C(O)=C(C(C)=O)C1c1ccc(Br)cc1` (stereo not given), the inhibition was -0.7% (inactive).

For the molecule `COc1ccc(C2=N/C(=C/c3ccccc3OC)C(=O)N2c2ccccc2)cc1`, the inhibition was 8.2% (inactive).

As to `Cc1ccc(N2C(=O)CC(NCCc3ccccc3F)C2=O)cc1` (stereo not given), the inhibition was 8.2% (inactive).

Take `O=C1C2C3C=CC(C3)C2C(=O)N1/N=C\c1ccc(-c2ccccc2[N+](=O)[O-])o1` (stereo not given): the inhibition is 10.6% (inactive).

For `Cc1cccc(OCCOc2ccc(Cl)cc2/C=C2/SC(=S)N(C)C2=O)c1`, the inhibition is 23.2% (inactive).

For the molecule `C=CCOc1ccccc1C=C1C(=O)NC(=O)NC1=O`, the inhibition is 34.9% (inactive).

For `O=C(/C=C/c1cc2c(cc1Br)OCO2)c1cccc([N+](=O)[O-])c1`, the inhibition was 2.3% (inactive).

The inhibition is the relative decrease from the control value, in per cent.
